Compound activity as filed in PubChem.
Only some compounds are listed: those with a hit (about 7.3% of all), similar ones and a draw of the others.
VACV mCherry inh = vaccinia inhibition (mCherry reporter). Vaccinia virus mCherry reporter infection, fluorescence. Potency, µM (titrated, usually from 36.5 µM), actives largely listed as inhibitors. hit rate 0.63% among 310,000; calls by dose curve; tested in A549 cells; also: nearly all actives have a fitted effect of over 35% in size
FMDV inh = foot and mouth disease virus antiviral activity | FMDV antiviral cell-based qHTS | Potency, µM (doses to about 57.9 µM), hits mostly inhibitors | hit rate 1.2% among 410,000; calls by dose curve; tested in HEK293T cells; also: read-out not given here; nearly all actives have a fitted effect of over 45% in size
Vaccinia Venus = vaccinia inhibition (Venus reporter). Vaccinia virus Venus reporter expression, fluorescence. Potency, µM (highest dose often 36.5 µM), usual class: inhibitors. hit rate 0.46% among 330,000. AID 720580; calls by dose curve; tested in A549 cells; also: nearly all actives have a fitted effect of over 30% in size
HCV inh = inhibitors of hepatitis C virus infection; Huh7.5.1 HCVcc-Cre infection, luciferase reporter, 44 h; Potency, µM (series often up to 41.8 µM), usual class: inhibitors; hit rate 3.4% among 340,000; active = well fitted inhibition curve with a large enough effect; inconclusive = small, poorly fitted or top-dose-only effect, or another doubt; inactive = no such curve, though single readings can be large or run the other way
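Cells (1,000/well) were plated 4 h before compound, then infected with HCVcc-Cre virus (~0.5 moi). After 44 h further culture, infection was read as luciferase luminescence following a 15 min substrate incubation at room temperature.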
HCMV antiviral = inhibitors of human cytomegalovirus; HFF cells, HCMV-luciferase reporter, 72 h; active compounds read low; activity change, negative = inhibition, % at 57.5 µM; hit rate 4.5% among 410,000; in the data active = activity change below about -60%; inconclusive = no clear call, values can overlap the other calls; inactive = above about -39%
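Inhibition of viral replication was scored as loss of reporter luminescence in HFFs infected with HCMV-luciferase (MOI 1 PFU/cell) for 72 h; compounds tested at 2 doses, normalized to buffer and Salinomycin controls.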
Each line names hits and unclear results; the compound was inactive in the other large screens.

Cc1ccccc1NC(=O)CCC(=O)N1CC(C)Sc2ccccc21 (configuration not stated)	HCMV antiviral inconclusive (no result: HCV inh)
CCc1noc(C)c1C(=O)NNC(=O)COc1ccccc1C	none (no result: VACV mCherry inh, Vaccinia Venus)
Cc1cc(C)n(/N=C/c2cc([N+](=O)[O-])ccc2O)c(=O)c1	none
CCC1CCCCN1C(=S)NN=C(C)c1ccccn1 (configuration not stated)	HCMV antiviral -98 (no result: VACV mCherry inh, FMDV inh, Vaccinia Venus, HCV inh)
Cc1ccc(SCCNC(=O)c2ccccc2)cc1	none
O=C(CN1C(=O)c2ccccc2S1(=O)=O)NCc1ccccc1Cl	none
Cc1cc(C)cc(N(CCC#N)C(=O)COC(=O)C2CCN(c3ccc(C(F)(F)F)cn3)CC2)c1	none
CCc1cccc(CC)c1N(COC)C(=O)Cn1c(C)nc2ccccc21	FMDV inh 10µM, HCMV antiviral -64.6 (no result: HCV inh)
CCOc1ccc(N(CC(=O)Nc2cccc(Cl)c2)S(=O)(=O)c2c(C)noc2C)cc1	FMDV inh inconclusive, HCV inh 13µM
CC1=Nc2cc(C(=O)N3CCCC3)ccc2Sc2c(C)ccc(C)c21	HCMV antiviral -100 (no result: VACV mCherry inh, Vaccinia Venus)
Cc1ccc(Cc2nnc3n(-c4ccccc4)nc(C(=O)c4ccccc4)n3c2=O)cc1	HCV inh inconclusive, HCMV antiviral inconclusive (no result: VACV mCherry inh, Vaccinia Venus)
CC(=O)c1c(N2CCCC2)nc(=S)n(-c2ccccc2)c1C	HCMV antiviral -74 (no result: FMDV inh)
COc1cccc(Nc2c3c(nc4c(-c5ccccc5)c(C)nn24)CCC3)c1	FMDV inh inconclusive, HCV inh inconclusive, HCMV antiviral -63.4
CCC(=O)Nc1ccc(NC(=O)c2oc3ccccc3c2C)cc1	none (no result: VACV mCherry inh, Vaccinia Venus)
N#Cc1c(-c2ccc(C(F)(F)F)cc2)cc(-c2ccccc2)[nH]c1=S	HCMV antiviral -60.3
CCCC12C(=O)C(C)(C(c3ccccc3)=C1c1ccccc1)C1C(=O)N(c3ccc(C)cc3)C(=O)C12 (configuration not stated)	FMDV inh inconclusive, HCV inh 4.47µM, HCMV antiviral -86.6
CCn1c(C)c(C(C)=O)c(N2CCN(C(c3ccccc3)c3ccccc3)CC2)nc1=S	FMDV inh 32µM, HCV inh 6.3µM
O=C(Nc1ccc(-c2nc3cccnc3s2)cc1)c1ccc(Cl)nc1	HCV inh inconclusive
CC(=O)[C@@]1(O)Cc2c(O)c3c(c(O)c2[C@H](O[C@H]2C[C@H](N)[C@H](O)[C@H](C)O2)C1)C(=O)c1ccccc1C3=O	HCMV antiviral -98.7 (no result: VACV mCherry inh, Vaccinia Venus, HCV inh)
CC(=O)C1(O)Cc2c(O)c3c(c(O)c2C(OC2CC(N)C(O)C(C)O2)C1)C(=O)c1c(O)cccc1C3=O (configuration not stated)	none (no result: FMDV inh, HCV inh, HCMV antiviral)
Cc1cccc(OCC(=O)NNC(=O)c2cccs2)c1	none
NCCC[C@H](N)CC(=O)N[C@H]1CNC(=O)[C@H]([C@H]2C[C@H](O)N=C(N)N2)NC(=O)C(=CNC(N)=O)NC(=O)[C@H](CO)NC(=O)[C@H](CO)NC1=O	none (no result: VACV mCherry inh, Vaccinia Venus, HCV inh, HCMV antiviral)
Oc1c(C(Nc2cccnc2)c2ccc(C(F)(F)F)cc2)ccc2cccnc12 (configuration not stated)	VACV mCherry inh 8.9µM, Vaccinia Venus inconclusive (no result: FMDV inh, HCV inh, HCMV antiviral)
COc1ccc(-c2nc(CCl)cs2)cc1	none (no result: VACV mCherry inh, Vaccinia Venus)
CN(C(=O)COC(=O)c1nc(Cl)c(Cl)c(Cl)c1Cl)C1CCS(=O)(=O)C1 (configuration not stated)	FMDV inh 16µM, HCV inh 10µM, HCMV antiviral -99
COc1ccc(C(=O)/C=C/c2ccccc2OC)c(OC(=O)c2ccc([N+](=O)[O-])cc2)c1	VACV mCherry inh inconclusive, HCV inh 12.6µM
O=S(=O)(NCc1ccncc1)c1ccccc1	HCV inh inconclusive, HCMV antiviral inconclusive (no result: VACV mCherry inh, Vaccinia Venus)
Cc1cc(Cl)ccc1OCC(=O)Nc1ccncc1	HCV inh 12.6µM, HCMV antiviral -60.5 (no result: VACV mCherry inh, Vaccinia Venus)
O=C(CCN1C(=O)c2ccccc2S1(=O)=O)Nc1ccc(Cl)cc1	HCMV antiviral -77.7
Fc1ccc(F)c(NC(=S)NCCc2ccccc2)c1	HCMV antiviral -66.1
Cc1ccc(NC(=O)C(C)SCC(=O)Nc2ccc(F)cc2)cc1S(=O)(=O)N1CCOCC1 (configuration not stated)	none
Cc1ccc2c(c1)C(=O)C(=O)N2Cc1ccccc1	none
Cc1ccc(SC[C@H](C)CN2CCC(NC(=O)OCc3ccccc3)CCC2=O)cc1 (some centres not stated)	none (no result: HCV inh)
O=C1CC(c2ccccc2)CC(O)=C1C=Nc1ccccc1O (configuration not stated)	VACV mCherry inh inconclusive, Vaccinia Venus inconclusive, HCMV antiviral -74.9
CC(C)CNC(=S)Nc1ccc(Oc2ccccc2)cc1	HCV inh inconclusive, HCMV antiviral -62.7
O=[N+]([O-])c1ccc(Sc2nc3ccccc3o2)c([N+](=O)[O-])c1	VACV mCherry inh inconclusive, FMDV inh 35.5µM, Vaccinia Venus inconclusive, HCMV antiviral -107.0 (no result: HCV inh)
CCC(C)Nc1c2c(nc3c(-c4ccccc4)c(C)nn13)CCC2 (configuration not stated)	FMDV inh inconclusive, HCV inh 2.24µM, HCMV antiviral inconclusive (no result: VACV mCherry inh, Vaccinia Venus)
Cc1nnnn1/C(=C\c1ccccc1)C(=O)OCC(=O)NC1CCCCC1	VACV mCherry inh inconclusive, FMDV inh 8.9µM, Vaccinia Venus inconclusive
Cc1cccc(Cl)c1NC(=O)N1CCCN(c2nc3ccc(Cl)cc3s2)CC1	FMDV inh inconclusive, HCV inh 7.1µM (no result: VACV mCherry inh, Vaccinia Venus)
Cc1cc(C)c(S(=O)(=O)c2ccc(Cl)cc2C)c(Cl)n1	HCV inh inconclusive
